Nine molecules from PubChem BioAssay (NCI) can be followed below.

The panel holds about 83,000 compounds, 20% with a hit somewhere; the sample as a whole holds those more often.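 A percent growth of 40 corresponds to 60% growth inhibition; 0 means no net growth; -100 means all cells died. Active threshold: below 10.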 A number with no mark means an inactive call. Calls of active or inactive are those of the source.

Test systems include NCI-H23 lung; NCI-H226 lung; HOP-62 NSCLC; NCI-H460 lung; HOP-92 NSCLC; NCI-H522 lung; A549/ATCC NSCLC; 786-0 renal; COLO 205 colon; DU-145 prostate; K-562 leukemia; MDA-MB-231 breast; RXF 393 renal; SF-268 CNS; SF-295 CNS; UACC-257 melanoma; M14 melanoma; MALME-3M melanoma; SF-539 CNS.
Common to all, as to assay: NCI-60 one-dose screen, 48 h (100 = growth as untreated, 0 = no growth, -100 = all killed)
What all share (settings): 10 µM

Take `Cc1ccc(C(C)C)c(O)c1NC(=O)OC(C)C`: the growth with NCI-H23 lung is 96.2%; with NCI-H226 lung, 99.4%; with HOP-62 NSCLC, 91.6%; with NCI-H460 lung it was 102%; in the assay on HOP-92 NSCLC, 75.7%; in the assay with NCI-H522 lung, 84.8%. Moreover, the growth was 104% in the assay on A549/ATCC NSCLC; 92.3% in the assay with 786-0 renal; 99.6% with COLO 205 colon; 107% in the assay with DU-145 prostate; 114% with K-562 leukemia; 106% in the assay with MDA-MB-231 breast. In addition, the growth is 108% in the assay on RXF 393 renal; 93.8% in the assay on SF-268 CNS; 101% in the assay with SF-295 CNS; 91.7% in the assay with UACC-257 melanoma; 96.6% with M14 melanoma.

For `COc1ccc2c(c1)C(=O)/C(=C/c1cccc(OCC(=O)c3ccc([N+](=O)[O-])cc3)c1)CO2`, the growth with NCI-H23 lung is -15% (active); with NCI-H226 lung, 70.5%; in the assay on HOP-62 NSCLC it was 77%; in the assay with NCI-H460 lung, 73.9%; in the assay with HOP-92 NSCLC, 60.9%; with NCI-H522 lung it was -53.4% (active). Also, the growth was 23.7% with A549/ATCC NSCLC; 82.8% in the assay with 786-0 renal; 98.4% in the assay on COLO 205 colon; 63.4% in the assay with DU-145 prostate; -81.2% (active) in the assay with K-562 leukemia; 30.4% with MALME-3M melanoma. Besides, the growth is 60.9% with MDA-MB-231 breast; 62.8% in the assay with SF-268 CNS; 43.3% in the assay with SF-295 CNS; 27.8% in the assay on SF-539 CNS; -49.4% (active) with UACC-257 melanoma; 8.08% (active) in the assay with M14 melanoma.

Consider `CCOC(=O)Cn1c(=O)c2sc3ncccc3c2n2nnc(-c3ccccc3)c12`, for which the growth in the assay with NCI-H23 lung is 100%; in the assay with NCI-H226 lung it was 103%; with HOP-62 NSCLC, 95.4%; in the assay on NCI-H460 lung, 125%; in the assay on HOP-92 NSCLC, 71%; in the assay on NCI-H522 lung, 92.2%. Besides, the growth in the assay on A549/ATCC NSCLC is 107%; with 786-0 renal it was 99.9%; in the assay on COLO 205 colon it was 104%; in the assay with DU-145 prostate, 119%; in the assay with K-562 leukemia, 96.4%; in the assay with MDA-MB-231 breast it was 87.2%. Moreover, the growth in the assay with RXF 393 renal was 112%; with SF-268 CNS, 112%; in the assay on SF-295 CNS, 110%; with SF-539 CNS it was 105%; in the assay on UACC-257 melanoma, 108%; in the assay on M14 melanoma, 99%.

In the case of `O=C(O)Cc1ccc(O)c(O)c1`, the growth with NCI-H23 lung is 103%; with NCI-H226 lung, 98.2%; in the assay on HOP-62 NSCLC, 99.3%; in the assay with NCI-H460 lung it was 100%; with HOP-92 NSCLC, 109%; in the assay with NCI-H522 lung it was 106%. Besides, the growth in the assay with A549/ATCC NSCLC was 102%; in the assay with 786-0 renal it was 105%; in the assay on COLO 205 colon, 103%; in the assay on DU-145 prostate, 113%; with K-562 leukemia, 102%; in the assay on MDA-MB-231 breast, 99.2%. Also, the growth was 94.2% in the assay on RXF 393 renal; 97.6% in the assay on SF-268 CNS; 102% with SF-295 CNS; 89.9% in the assay on SF-539 CNS; 110% with UACC-257 melanoma; 96.5% with M14 melanoma.

With `COc1cc(NC(=O)C2=C(N3CCOCC3)/C(=C/c3ccc(Cl)cc3)CC2)cc(OC)c1OC`, the growth is 94.6% in the assay on NCI-H23 lung; 86.1% with NCI-H226 lung; 102% in the assay on HOP-62 NSCLC; 99.6% with NCI-H460 lung; 65.3% in the assay with HOP-92 NSCLC; 29.2% in the assay with NCI-H522 lung. The growth with A549/ATCC NSCLC is 40.8%; in the assay on 786-0 renal, 93.2%; with COLO 205 colon it was 98.5%; with DU-145 prostate, 99.4%; with K-562 leukemia, 49.7%; in the assay on MALME-3M melanoma it was 93.6%. Also, the growth is 91.6% in the assay with MDA-MB-231 breast; 114% with SF-268 CNS; 118% with SF-295 CNS; 101% with SF-539 CNS; 59.5% in the assay with UACC-257 melanoma; 97.3% with M14 melanoma.

Turning to `COc1ccc(-c2nc(-c3nc4ccc(C)cc4[nH]3)cc3c2[nH]c2ccccc23)cc1`, the growth is 39% with NCI-H23 lung; 63.9% with NCI-H226 lung; 55.3% with HOP-62 NSCLC; 32.8% in the assay on NCI-H460 lung; 33% in the assay with HOP-92 NSCLC; 14.7% in the assay with NCI-H522 lung. The growth with A549/ATCC NSCLC is 28%; in the assay with 786-0 renal, 69.9%; in the assay on COLO 205 colon it was 46.9%; with DU-145 prostate, 41.4%; in the assay with K-562 leukemia, 17%; in the assay with MDA-MB-231 breast, 15.8%. The growth was 27.9% with RXF 393 renal; 50.3% in the assay on SF-268 CNS; 25.5% in the assay on SF-295 CNS; 50.2% in the assay on SF-539 CNS; 69.6% in the assay on UACC-257 melanoma; 31.5% in the assay with M14 melanoma.

For the molecule `CC[N+](CC)=c1ccc2nc3c(cc(NCc4ccccc4)c4ccccc43)oc-2c1`, the growth with NCI-H23 lung was -76% (active); with NCI-H226 lung, -34.4% (active); in the assay on HOP-62 NSCLC, -99.6% (active); in the assay on NCI-H460 lung, -66.4% (active); in the assay with HOP-92 NSCLC, -7.03% (active); with NCI-H522 lung it was -82.3% (active). In addition, the growth in the assay with A549/ATCC NSCLC was -90.2% (active); with 786-0 renal, -62.7% (active); with COLO 205 colon, -89.4% (active); in the assay with DU-145 prostate, -95.8% (active); with K-562 leukemia, -26.1% (active); in the assay with MDA-MB-231 breast, -69.6% (active). The growth is -91.4% (active) in the assay with RXF 393 renal; -15.9% (active) with SF-268 CNS; -98.9% (active) in the assay on SF-295 CNS; -87% (active) in the assay with SF-539 CNS; -98.4% (active) with UACC-257 melanoma; -74.4% (active) in the assay on M14 melanoma.

In the case of `O=C1c2ccccc2C(=O)N1CCCCNc1ccccc1`, the growth with NCI-H23 lung is 104%; with NCI-H226 lung it was 91.7%; with HOP-62 NSCLC, 122%; with NCI-H460 lung, 89.3%; in the assay on HOP-92 NSCLC it was 106%; in the assay on NCI-H522 lung, 101%. The growth was 78.2% in the assay on A549/ATCC NSCLC; 63.7% in the assay with 786-0 renal; 114% in the assay with COLO 205 colon; 102% in the assay with DU-145 prostate; 149% in the assay with K-562 leukemia; 79.6% with MDA-MB-231 breast. Further, the growth is 104% with RXF 393 renal; 54.1% with SF-268 CNS; 98% in the assay with SF-295 CNS; 74.6% in the assay on SF-539 CNS; 106% with UACC-257 melanoma; 98.9% with M14 melanoma.

For `COc1ccc(C2CC(c3cccs3)=NN2c2ccc(S(N)(=O)=O)cc2)cc1` (stereo unspecified), the growth with NCI-H23 lung was 104%; in the assay on NCI-H226 lung, 90.7%; in the assay on HOP-62 NSCLC, 97.8%; in the assay with NCI-H460 lung, 84.2%; in the assay on HOP-92 NSCLC, 63.1%; with NCI-H522 lung, 69.6%. In addition, the growth with A549/ATCC NSCLC is 75.8%; in the assay on 786-0 renal it was 96.5%; with COLO 205 colon it was -89.6% (active); with DU-145 prostate, 102%; with K-562 leukemia it was 67.6%; in the assay on MDA-MB-231 breast it was 91.9%. The growth in the assay with RXF 393 renal was 93.6%; in the assay with SF-268 CNS it was 97.6%; in the assay on SF-295 CNS, 95.8%; in the assay with SF-539 CNS, 104%; with UACC-257 melanoma it was 30.5%; with M14 melanoma, 78.4%.
